Several values for one entry are separate records, joined by “and”; a condition that tells them apart may be missing. Identical values can stand only once. Among all 320,000 compounds or so, about 480 (0.15%) were called active. Rule as the data show it: active = inhibition above about 33%; inactive = the rest. The entries come from a sample that favours actives as a whole. More than one record can exist for a structure, and the calls need not agree.
target: Lytic switch protein BZLF1 (Epstein-Barr virus (strain B95-8)) (UniProt P03206); assay: Zta-DNA interaction blockers, Epstein-Barr virus – biochemical, fluorescence polarization, single concentration, counter-screen for EBNA-1 inhibitor project, primary screen (AID 2234); settings: ZTA-DNA binding, at 11 µM, stronger effect = higher value
Sequence (P03206 whole entry, looked up): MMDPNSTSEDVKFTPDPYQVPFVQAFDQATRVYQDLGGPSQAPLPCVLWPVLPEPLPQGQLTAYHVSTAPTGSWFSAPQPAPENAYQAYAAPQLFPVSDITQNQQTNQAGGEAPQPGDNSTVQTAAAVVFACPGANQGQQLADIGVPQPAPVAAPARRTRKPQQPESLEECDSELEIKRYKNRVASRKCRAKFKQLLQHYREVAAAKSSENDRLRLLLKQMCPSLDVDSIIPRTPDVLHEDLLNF

Row | SMILES | inhibition
1 | COc1ccccc1C(=O)Nc1ccc(OCC(=O)N2CCCCC2)cc1 | -10.8% (inactive)
2 | N#C/C=C1\Sc2ccccc2C(=O)N1CC(=O)N1CCN(S(=O)(=O)c2ccccc2)CC1 | -8.28% (inactive)
3 | COc1cc(NC(=S)N2CCCC(C)C2)c(OC)cc1Cl (stereo not drawn) | 1.82% (inactive)
4 | O=C(NC1CC1)C1=C[C@H](c2coc3ccccc3c2=O)C[C@H](OCCCCO)O1 | -2.42% (inactive)
5 | O=C(O)Cc1csc(NC(=O)CSc2nnnn2-c2ccc(O)cc2)n1 | 2.08% (inactive)
6 | CC(NC(=S)NNS(=O)(=O)c1ccc(C(C)(C)C)cc1)c1ccccc1 (stereo not drawn) | -5.57% (inactive)
7 | CC(=O)Nc1ccc(S(=O)(=O)Oc2ccc(Br)cc2C(=S)N2CCOCC2)cc1 | -23.8% (inactive)
8 | CC[N+](C)(CC)CCC[n+]1c(-c2ccccc2)c2cc(N)ccc2c2ccc(N)cc21 | 76.6% (active)
9 | COCCCNC(=S)N1CCN(c2nc(-c3cccc(OC)c3)cs2)CC1 | 0.15% (inactive)
10 | COC(=O)c1ccc(CN2CCN(CCCc3ccccc3)C(CCO)C2)cc1 (stereo not drawn) | -17.9% (inactive)
11 | Cn1c(=O)c2c(ncn2CCc2ccccc2)n(C)c1=O | -0.22% (inactive)
12 | O=C(NCC(=O)N1CCC2(CC1)NCCc1[nH]cnc12)c1ccc(Br)cc1 | -4.85% (inactive)
13 | CC(=O)Nc1ccc(NC(=O)C2CCCN2S(=O)(=O)c2cccc(C(F)(F)F)c2)cc1 (stereo not drawn) | 17.1% (inactive)
14 | COc1cc(-c2nnc(Cn3cc(C(F)(F)F)ccc3=O)o2)cc(OC)c1OC | 5.1% (inactive)
15 | CCN(C(=O)COC(=O)c1cc(NS(=O)(=O)c2ccc(Cl)c([N+](=O)[O-])c2)ccc1O)C1CCCCC1 | -8.06% (inactive)
16 | CN1C(=O)/C(=C/c2ccc(C(=O)NC3CCCC3)cc2)Oc2ccccc21 | -2.56% (inactive)
17 | NC(=O)C1CCN(C(=O)c2ccc3c(=O)n(Cc4cccc(Br)c4)c(=S)[nH]c3c2)CC1 | -10.6% (inactive)
18 | Cn1c(N)c(C(=O)COC(=O)/C=C/c2ccc(OC(F)F)cc2)c(=O)n(C)c1=O | 4.46% (inactive)
19 | COC(=O)[C@H]1[C@H]2C[C@H]3c4[nH]c5ccccc5c4CCN3C[C@@H]2CC[C@@H]1O | -2.53% (inactive) and 42.8% (active)
20 | COc1ccc(OC)c(NC(=O)CSc2nc(N)c(-c3ccccc3)c(=O)[nH]2)c1 | -8.96% (inactive)
21 | Cn1nc(C(F)(F)F)cc1-c1ccc(/C=C(\C#N)C(=O)c2cccc(C(F)(F)F)c2)s1 | 9.6% (inactive)
22 | O=C(CCn1c(=S)[nH]c2cc3c(cc2c1=O)OCO3)NCc1ccc(Cl)cc1 | 2.43% (inactive)

Row | SMILES | inhibition
23 | Cc1ccc(C2NC(=S)NC3=C2N2CCC3CC2)cc1 (stereo not drawn) | -11.6% (inactive)
24 | N#CCSc1nc2ccc(N3CCOCC3)cc2c(=O)n1CCc1ccccc1 | -10.6% (inactive)
25 | COc1ccccc1CNS(=O)(=O)c1c(C)[nH]c(C)c1C(=O)N1CCCCC1 | -3.2% (inactive)
26 | Cc1ccc2c(c1)N(CC(=O)N1CCOCC1)C(=O)CO2 | -24.9% (inactive)
27 | Cc1nc(-c2ccc(Cl)cc2)sc1C1(C)CC(c2ccccc2F)=NO1 (stereo not drawn) | 0.91% (inactive)
28 | Cc1cc(/C=C2\SC(=O)N(C)C2=O)c(C)n1-c1cccc(C(=O)O)c1 | -5.96% (inactive)
29 | CN1/C(=c2/s/c(=C3/C(=O)N(c4ccccc4)NC3=Nc3ccccc3)n(C)c2=O)C(C)(C)c2ccccc21 | 7.42% (inactive)
30 | CC(=O)N(C)c1ccc(NC(=O)C(F)(F)F)cc1 | -2.47% (inactive)
31 | CCN1C(=O)C(=O)N(CC(=O)Nc2cc(C)ccc2C)C1=O | 9.39% (inactive)
32 | O=C(OCC1O[C@@H](OC(=O)c2cc(O)c(O)c(O)c2)[C@@H](OC(=O)c2cc(O)c(O)c(O)c2)[C@@H](OC(=O)c2cc(O)c(O)c(O)c2)[C@@H]1OC(=O)c1cc(O)c(O)c(O)c1)c1cc(O)c(O)c(O)c1 (stereo partly drawn) | 56.7% (active)
33 | CC(=O)NNC1=Nc2ccccc2N(C)C(C)C1 (stereo not drawn) | -9.35% (inactive)
34 | CCCCNC(=O)C1(O)c2ccccc2NC(=O)N1c1ccc(Cl)cc1 (stereo not drawn) | 2.71% (inactive)
35 | COc1ccc(C(=O)NC2CC2)cc1OC1CCN(C/C=C/c2ccccc2)CC1 | -17.4% (inactive)
36 | CCc1cc(=O)oc2c(C)c(OCC(=O)N3CC[C@@]4(O)CCCC[C@H]4C3)ccc12 | -6.49% (inactive)
37 | CC1CCC2(CC1)NC(=O)N(CC(=O)c1cccn1C)C2=O (stereo not drawn) | -3.24% (inactive)
38 | Cc1csc(CN(C)C(=O)CC2C(=O)NCCN2CC(C)(C)C)n1 (stereo not drawn) | 5.13% (inactive)
39 | Cc1cc(/C=N/NC(N)=O)c(C)n1C1CCCCC1 | 15.4% (inactive)
40 | O=C(Nc1ccc(F)cc1F)N1CCCN(CCOc2ccccc2)CC1 | -6.16% (inactive)
41 | CC(=O)Nc1ccc(NC(=O)COC(=O)c2ccccc2C(=O)c2ccccc2)cc1 | 1.75% (inactive)
42 | Cc1cccc(-n2cnc(C(=O)Nc3cccnc3)c2)n1 | -4.78% (inactive)
43 | CSc1nnc(SCc2nc3sc(C(=O)O)c(C)c3c(=O)[nH]2)s1 | 41.9% (active)

Source: PubChem BioAssay AID2234 (The Scripps Research Institute Molecular Screening Center, 2010)
